The results in this text go back to PubChem BioAssay (NCATS).

Records with an inconclusive call do not appear. A call without a number means that no potency is given here. Activity calls are given as the source filed them. Calls come from the whole dose curve; as a rule, active = well fitted cell-killing curve with a large enough effect; inconclusive = small, poorly fitted or top-dose-only effect, or effect the other way; inactive = flat fitted curve, though single readings scatter. Where a SMILES comes first, the peptide text is derived from it.
Potency is the fitted concentration of half-maximal effect.

For this assay, the system named is OV90. The assay can be described thus: Primary qHTS to identify gynecologic anti-cancer compounds using libraries of approved drugs and bioactive compounds (AID 1345084). Note: nearly all actives have a fitted effect of over 55% in size. To be noted: Gynecologic cancer cell panel viability, ATPlite luminescence, 48 h; series mostly up to 57.5 µM. The method in brief:
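Cells, 1,000 per well, plated 16 h, then exposed 48 h at 37 C to compounds. Viability by ATPlite luminescence after 15 min at room temperature.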
In general terms: Quantitative high-throughput screening tests each substance at several concentrations.
On to `OCC1OC(Oc2cc(O)cc(/C=C/c3ccc(OC4OC(CO)C(O)C(O)C4O)cc3O)c2)C(O)C(O)C1O` (centres undefined), for which the Potency result was “inactive”.
In the case of `C[C@@H]1O[C@@H](O[C@H]2[C@H](O[C@H]3[C@H](O[C@H]4CC[C@@]5(C)C(CC[C@]6(C)C5CC=C5[C@@H]7CC(C)(C)CC(=O)[C@]7(C)CC[C@]56C)[C@@]4(C)CO)O[C@H](C(=O)O)[C@@H](O)[C@@H]3O)O[C@H](CO)[C@H](O)[C@@H]2O)[C@H](O)[C@H](O)[C@H]1O` (some centres undefined), the activity change, negative = cytotoxicity was -8.44% [at 11.6 µM] (inactive).
Consider `CC(O)C/C=C/C=C/C(=O)OC1C=C2COC(=O)C2(O)C2(C)CCCC(C)(C)C12` (centres undefined), for which the Potency entry is “inactive”.
Consider `C[C@@H]1O[C@@H](O[C@H]2[C@H](O)[C@@H](O[C@@H]3O[C@H](CO)[C@H](O)[C@H](O)[C@H]3O)[C@H](O[C@H]3CC[C@@]4(C)C(CC[C@]5(C)C4CC=C4[C@@H]6CC(C)(C)CC[C@]6(C(=O)O[C@@H]6O[C@H](CO)[C@@H](O)[C@H](O)[C@H]6O)CC[C@]45C)C3(C)C)O[C@@H]2C(=O)O)[C@H](O)[C@H](O)[C@H]1O` (some centres undefined), for which the activity change, negative = cytotoxicity was 5.7% [at 11.6 µM] (inactive).
As to `COc1ccnc(CCc2nc3ncccc3[nH]2)c1`, the Potency entry was “inactive”.
For the compound `CC(=O)O[C@@H]1[C@H](O[C@@H]2OC[C@](O)(CO)[C@H]2O)[C@@H](O[C@@H]2O[C@@H](C)[C@H](O)[C@@H](O[C@@H]3O[C@H](CO)[C@@H](O)[C@H](O)[C@H]3O)[C@H]2O)[C@H](OC(=O)[C@]23CCC(C)(C)C[C@H]2C2=CCC4[C@@]5(C)C[C@H](O)[C@H](O[C@@H]6O[C@H](C(=O)O)[C@@H](O)[C@H](O)[C@H]6O)[C@@](C)(C(=O)O)C5CC[C@@]4(C)[C@]2(C)CC3)O[C@@H]1C` (some centres undefined), the activity change, negative = cytotoxicity was 0.0108% [at 6.55 µM] (inactive).
`CC(C)CC(=O)O[C@@H]1O[C@H](CO)[C@@H](O[C@H]2O[C@H](C)[C@@H](N[C@H]3C=C(CO)[C@@H](O[C@H]4O[C@H](CO)[C@@H](O[C@H]5O[C@H](CO)[C@@H](O[C@H]6O[C@H](CO)[C@@H](O)[C@H](O)[C@H]6O)[C@H](O)[C@H]5O)[C@H](O)[C@H]4O)[C@H](O)[C@H]3O)[C@H](O)[C@H]2O)[C@H](O)[C@H]1O`: the activity change, negative = cytotoxicity was 4.33% [at 11.6 µM] (inactive).
Turning to `NC[C@H]1CCC[C@@H](CNC(=O)[C@@H](Cc2c[nH]c3ccccc23)NC(=O)N2CCC3(C=Cc4ccccc43)CC2)C1`, the Potency entry is “inactive”.
As for `CC1CCC2(C)CCC3(C)C(=CCC4C5(C)CCC(O)C(C)(C(=O)O)C5CCC43C)C2C1C` (centres undefined), the Potency result was “inactive”.
As to `C[C@@H]1O[C@@H](O[C@H]2[C@@H]3C=CO[C@@H](O[C@@H]4O[C@H](CO)[C@@H](O)[C@H](O)[C@H]4O)[C@@H]3[C@@]3(CO)O[C@@H]23)[C@H](O)[C@H](O)[C@H]1OC(=O)/C=C/c1ccc(O)cc1`, the Potency entry was “inactive”.
Turning to `CC(CC12CCCN1C(=O)C1CCCN1C2=O)OC(N)=O` (centres undefined), the Potency result was “inactive”.
The same measure, in the same setting: the value for `CC/C=C\C(O)C(O)C1=C(C)C(=O)C2(O1)C(=O)NC(OC)(C(=O)c1ccccc1)C2O` (centres undefined) was “inactive”; that for `COc1c2cc(c(O)c1OC)CCCCC(O)CCc1ccc(O)c-2c1` (centres undefined) was “inactive”; that for `CC1CC(=O)[C@]2(O)C(C(=O)OCCc3ccc(O)cc3)=CO[C@@H](O[C@@H]3O[C@H](CO)[C@@H](O)[C@H](O)[C@H]3O)[C@H]12` (some centres undefined) was “inactive”.
On to `COC(=O)C1=CO[C@@H](O[C@@H]2O[C@H](CO)[C@@H](O)[C@H](O)[C@H]2O)C2C1CC(O)C2C` (some centres undefined), for which the Potency entry is “inactive”.
As for `CC(=O)OC[C@]12[C@H](OC(C)=O)[C@H](OC(=O)c3ccccc3)[C@@H]3[C@@H](OC(C)=O)[C@]1(OC3(C)C)[C@H](C)C[C@H](OC(=O)c1ccccc1)[C@@H]2OC(=O)c1ccccc1`, the Potency entry was “inactive”.
Same read-out and setting: the entry for `C[C@]1(C2CCCC2)Cc2cc(OCC(=O)O)c(Cl)c(Cl)c2C1=O` is “inactive”.
As for `CC(NC(=O)c1ccccc1N)C(=O)O` (centres undefined), the Potency result was “inactive”.
On to `O=C(Nc1ccn(Cc2c(F)cccc2C(F)(F)F)n1)c1c(F)cccc1F`, for which the activity change, negative = cytotoxicity is 0.656% [at 11.6 µM] (inactive).
In the case of `O=C(OC(C(F)(F)F)C(F)(F)F)N1CCN(Cc2cccc(Oc3ccccc3)c2)CC1`, the Potency result was “inactive”.
Regarding `C[C@H]1CC[C@@]2(OC1)O[C@H]1CC3C4CC[C@H]5C[C@@H](O)CC[C@]5(C)C4CC(=O)[C@]3(C)[C@H]1[C@@H]2C` (some centres undefined), the Potency result was “inactive”.
In the case of `Cc1oc(S(=O)(=O)N2CCCCC2)cc1NC(=O)Nc1ccccc1`, the Potency entry was “inactive”.
With `CCC(C)/C=C(C)/C=C/C1=CC2=C(Cl)C(=O)C(C)(OC(C)=O)C(=O)C2=CN1C(CC(=O)O)C(=O)O` (centres undefined), the Potency entry was “inactive”.
For the compound `CC(C)[C@](O)(c1ccc2cc(OC(F)F)c(OC(F)F)cc2c1)c1cn[nH]n1`, the Potency entry was “inactive”.
In the case of `COc1cc(C(=O)OC[C@H]2O[C@@H](OC(C)(C)C(=O)O)[C@H](O)[C@@H](O)[C@@H]2O)cc(OC)c1O`, the Potency result is “inactive”.
Take `COc1cc(C(C)=O)ccc1O[C@@H]1O[C@H](CO)[C@@H](O)[C@H](O)[C@H]1O`: the Potency result was “inactive”.
The same measure, in the same setting: the value for `CC1(C)C(=O)CCC2(C)C1C(O)C=C1COC(=O)C12O` (centres undefined) was “inactive”; that for `COc1cc(/C=C/c2ccccc2)c(C(=O)O)c(O)c1CC=C(C)C` was “inactive”.
Regarding `CCC(C)C(C(=O)O)N1Cc2c(OCC=C(C)C)c(C)c(OC)c(C(=O)O)c2C1=O` (centres undefined), the Potency result is “inactive”.
On to `COC(=O)C1=CO[C@@H](O[C@@H]2O[C@H](CO)[C@@H](O)[C@H](O)[C@H]2O)[C@@H]2[C@@H](CO)[C@@H](O)C(O)[C@H]12` (some centres undefined), for which the Potency result is “inactive”.
`CC(C)C[C@H](NC(=O)[C@@H]1O[C@H]1C(=O)O)C(=O)NCCCCN=C(N)N`: the Potency was 28.2 µM (active).
Turning to `C[C@@H]1O[C@@H](OC[C@H]2O[C@@H](OCc3ccccc3)[C@H](O)[C@@H](O)[C@@H]2O)[C@H](O)[C@H](O)[C@H]1O`, the Potency entry was “inactive”.
For the compound `CNC(=O)c1ccc2c(c1)CCO[C@H]2CCN1CCN(c2ccc(C(N)=O)cc2)CC1`, the Potency result was “inactive”.
As to `COC(=O)C1=COC(OC2OC(CO)C(O)C(O)C2O)C2C(COC(=O)/C=C/c3ccc(O)c(O)c3)C(O)C(O)C12` (centres undefined), the Potency entry is “inactive”.
Consider `CC(C)C1NC(=O)CNC(=O)C2CCCN2C(=O)C(Cc2c[nH]c3ccccc23)NC(=O)CNC(=O)C(Cc2ccc(O)cc2)NC(=O)CNC1=O` (centres undefined) (cyclo(GVGYGWP); configuration not given here), for which the Potency entry is “inactive”.
Take `CC(C)c1ccc2c(c1)C(=O)CC1C(C)(C(=O)O)CCCC21C` (centres undefined): the Potency entry was “inactive”.
Take `C=C1CCC2(C(=O)OC3OC(CO)C(O)C(O)C3O)CCC3(C)C(=CCC4C5(C)CCC(OC6OC(CO)C(OC7OC(C)C(O)C(O)C7O)C(OC7OCC(O)C(O)C7O)C6O)C(C)(C)C5CCC43C)C2C1` (centres undefined): the activity change, negative = cytotoxicity is 9.22% [at 11.6 µM] (inactive).
As for `C=C1CC2C(C)(CCC(=O)O)C(C(C)(C)O)CCC2(C)C2(C(=O)OC)C(=O)C(C)(O)C(=O)C12C` (centres undefined), the Potency entry is “inactive”.
For the compound `COc1ccc(-n2c(SCC#N)nc3sc4c(c3c2=O)CCCC4)cc1`, the Potency entry was “inactive”.
